Among the test systems are SR leukemia; OVCAR-8 ovarian; OVCAR-5 ovarian; OVCAR-4 ovarian; SK-OV-3 ovarian; IGROV1 ovarian; OVCAR-3 ovarian; HS 578T breast; NCI/ADR-RES ovarian.
Holding throughout (experiment): NCI-60 one-dose screen, 48 h (100 = growth as untreated, 0 = no growth, -100 = all killed)
Common to all, as to conditions: 10 µM

Compounds without any hit were thinned out: in the full panel of roughly 83,000, 20% have a hit.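 A percent growth of 40 corresponds to 60% growth inhibition; 0 means no net growth; -100 means all cells died. Active threshold: below 10.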 Values without a mark were called inactive. Active and inactive are the calls of the source.

Consider 14 compounds from PubChem BioAssay (NCI).

For the compound `O=C1CCn2c1c(O)c1ccccc1c2=O`, the growth is 95.1% in the assay on SR leukemia; 103% in the assay on OVCAR-8 ovarian; 114% in the assay with OVCAR-5 ovarian; 104% in the assay with OVCAR-4 ovarian; 103% with SK-OV-3 ovarian; 116% in the assay with IGROV1 ovarian. The growth in the assay on OVCAR-3 ovarian is 118%; with HS 578T breast, 93.6%; in the assay with NCI/ADR-RES ovarian it was 103%.

Turning to `C#CCOc1c(OC)cc(C(=O)/C(C)=C/c2cccc(N=[N+]=[N-])c2)cc1OC`, the growth with SR leukemia is 28.7%; with OVCAR-8 ovarian it was 28.6%; in the assay with OVCAR-5 ovarian it was 42.9%; in the assay on OVCAR-4 ovarian, 55.9%; with SK-OV-3 ovarian, 32.1%; in the assay with IGROV1 ovarian, 33.2%. The growth is -0.611% (active) in the assay on OVCAR-3 ovarian, 46% with HS 578T breast and 13.6% with NCI/ADR-RES ovarian.

For `COc1ccc(-c2nn(-c3cccc(Cl)c3)cc2-c2cc(-c3cccs3)[nH]c(=S)n2)cc1`, the growth in the assay on SR leukemia is 32.6%; with OVCAR-8 ovarian it was 48.3%; with OVCAR-5 ovarian, 83.1%; in the assay on OVCAR-4 ovarian, 60.4%; in the assay with SK-OV-3 ovarian it was 83%; in the assay on IGROV1 ovarian, 50.7%. For the same compound, the growth in the assay on OVCAR-3 ovarian was 57.8%; in the assay with HS 578T breast, 62.7%; with NCI/ADR-RES ovarian, 47.4%.

`Nc1nc(-c2cccnc2)nc2c1sc(=S)n2-c1ccccc1`: the growth in the assay on SR leukemia is 113%; in the assay with OVCAR-8 ovarian it was 101%; in the assay on OVCAR-5 ovarian, 125%; in the assay on OVCAR-4 ovarian, 128%; in the assay on SK-OV-3 ovarian it was 103%; with IGROV1 ovarian, 98.1%. Further, the growth in the assay on OVCAR-3 ovarian is 114%; in the assay with HS 578T breast, 91.4%; in the assay on NCI/ADR-RES ovarian, 93.1%.

Consider `CC(C)(C)OC(=O)CN1CCc2c(sc3ncnc(N/N=C/c4ccccc4Br)c23)C1`, for which the growth in the assay with SR leukemia is 37.6%; in the assay on OVCAR-8 ovarian, 61.5%; with OVCAR-5 ovarian, 92.3%; in the assay with OVCAR-4 ovarian, 74.7%; with SK-OV-3 ovarian it was 109%; with IGROV1 ovarian it was 50.6%. Besides, the results for the growth in the assay with OVCAR-3 ovarian, in the assay on HS 578T breast and in the assay on NCI/ADR-RES ovarian were 69%, 77% and 71.7%, respectively.

Consider `COc1ccc(-c2nn(-c3cccc(Cl)c3)cc2C=C(C#N)C#N)cc1`, for which the growth was -61.6% (active) with SR leukemia; 24.2% with OVCAR-8 ovarian; 29% in the assay on OVCAR-5 ovarian; 7.22% (active) in the assay with OVCAR-4 ovarian; -0.205% (active) with SK-OV-3 ovarian; 12.2% in the assay with IGROV1 ovarian. Besides, the figures for the growth in the assay with OVCAR-3 ovarian, in the assay with HS 578T breast and with NCI/ADR-RES ovarian were -23.6% (active), 24.5% and 2.52% (active), respectively.

With `O=c1cn[nH]c2ccc(Br)cc12`, the growth in the assay with SR leukemia was 89.4%; with OVCAR-8 ovarian it was 98.8%; in the assay with OVCAR-5 ovarian, 108%; with OVCAR-4 ovarian, 109%; with SK-OV-3 ovarian, 98.6%; in the assay with IGROV1 ovarian, 102%. Moreover, the figures for the growth in the assay with OVCAR-3 ovarian, in the assay on HS 578T breast and with NCI/ADR-RES ovarian were 105%, 99.4% and 105%, respectively.

Consider `CC(C)(C)OC(=O)CN1CCc2c(sc3ncnc(N/N=C/c4cccc5ccccc45)c23)C1`, for which the growth with SR leukemia was 18.2%; in the assay with OVCAR-8 ovarian, 35.6%; with OVCAR-5 ovarian it was 31.1%; in the assay with OVCAR-4 ovarian, 54.5%; with SK-OV-3 ovarian it was 67.4%; in the assay on IGROV1 ovarian, 30.1%. The growth is 39.9% in the assay with OVCAR-3 ovarian, 21.5% in the assay with HS 578T breast and 7.91% (active) in the assay on NCI/ADR-RES ovarian.

`CCn1cc(CNc2ccc(C(=O)Nc3ccc4ccccc4c3)cc2)c(C)n1`: the growth with SR leukemia was 46.2%; in the assay with OVCAR-8 ovarian, 45%; in the assay with OVCAR-5 ovarian, 94.4%; in the assay on OVCAR-4 ovarian, 20.8%; with SK-OV-3 ovarian, 11.8%; in the assay with IGROV1 ovarian, 68%. The growth is 55.9% in the assay on OVCAR-3 ovarian, 105% with HS 578T breast and 23.3% in the assay with NCI/ADR-RES ovarian.

With `CCCCC1(O)CCCCC1`, the growth was 92.6% in the assay on SR leukemia; 104% with OVCAR-8 ovarian; 112% with OVCAR-5 ovarian; 115% with OVCAR-4 ovarian; 112% with SK-OV-3 ovarian; 114% in the assay on IGROV1 ovarian. Also, the growth with OVCAR-3 ovarian was 106%; in the assay with HS 578T breast, 98.1%; with NCI/ADR-RES ovarian, 107%.

Regarding `C=C/C(C)=C/C[C@]1(C)[C@H](C)[C@@H](OC(=O)CCC)[C@H](O)[C@@]23C(=C[C@H](OC)C[C@@H]12)[C@@H](OC(=O)CCC)O[C@H]3OC(C)=O`, the growth in the assay with SR leukemia was -20.2% (active); in the assay with OVCAR-8 ovarian it was -60.4% (active); in the assay with OVCAR-5 ovarian, -41.3% (active); in the assay on OVCAR-4 ovarian it was -2.11% (active); in the assay on SK-OV-3 ovarian it was -89.7% (active); in the assay with IGROV1 ovarian, -9.72% (active). In addition, the growth was -86.5% (active) with OVCAR-3 ovarian, -31.5% (active) in the assay with HS 578T breast and -20.4% (active) in the assay on NCI/ADR-RES ovarian.

For the compound `CCn1c(CSc2nc3ccccc3c(=O)n2CCc2ccccc2)n[nH]c1=S`, the growth is 73.1% in the assay on SR leukemia; 89.7% in the assay with OVCAR-8 ovarian; 91.9% with OVCAR-5 ovarian; 85.6% in the assay with OVCAR-4 ovarian; 97.9% in the assay with SK-OV-3 ovarian; 93.4% with IGROV1 ovarian. The growth in the assay on OVCAR-3 ovarian is 102%; with HS 578T breast it was 91%; with NCI/ADR-RES ovarian, 73.7%.

Consider `COc1cc2c3c(n([C@H]4CCOC4)c(=O)c2cc1OC)-c1cc2c(cc1C3=O)OCO2`, for which the growth with SR leukemia was 13.6%; in the assay with OVCAR-8 ovarian, 35.2%; in the assay with OVCAR-5 ovarian, 71.6%; with OVCAR-4 ovarian it was 70.9%; in the assay on SK-OV-3 ovarian it was 24.6%; in the assay with IGROV1 ovarian, 62%. For the same compound, the growth was 46.9% in the assay with OVCAR-3 ovarian, 107% in the assay with HS 578T breast and 27.5% in the assay with NCI/ADR-RES ovarian.

As to `O=C(CCCSc1nc(-c2ccc(Cl)cc2)cc(-c2ccc(Cl)cc2)n1)NO`, the growth is 7.59% (active) in the assay on SR leukemia; 13.7% with OVCAR-8 ovarian; 18% in the assay on OVCAR-5 ovarian; 19.2% in the assay on OVCAR-4 ovarian; 14.2% in the assay on SK-OV-3 ovarian; 24.8% in the assay with IGROV1 ovarian. In addition, the growth is 5.4% (active) with OVCAR-3 ovarian, 53.5% in the assay with HS 578T breast and -28.7% (active) in the assay with NCI/ADR-RES ovarian.
